The list is not random: actives were taken first. Their share in the collection is about 12%.
HCV inhibitor: inhibitors of hepatitis C virus infection; Huh7.5.1 HCVcc-Cre infection, luciferase reporter, 44 h; Potency, µM (doses to about 41.8 µM), inactives show at the highest dose activity change, negative = inhibition, actives largely listed as inhibitors; 3.4% of 340,000 active; AID 651820; note: % is set by controls: 0 for no effect and ±100 for the full control effect
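Seed cells (1,000/well) for 4 h; treat with compound and infect with HCVcc-Cre, moi about 0.5. Incubate 44 h, then detect luciferase activity.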
NS1 function inh: blocks influenza NS1 protein function. Potency, µM (series often up to 46.1 µM), for the others: top-dose activity, positive = more growth. 0.4% of 270,000 active; calls by dose curve; note: actives are rising curves; nearly all actives have a fitted effect of over 50% in size
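Growth recovery, yeast-based: influenza A NS1 expressed in S. cerevisiae causes slow growth, and suppressors are detected by OD600. The parent strain without NS1 is used as positive control.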
AMA1-RON2 inh: disrupts binding of P. falciparum AMA1 to RON2; AlphaScreen AMA1-biotinylated RON2 peptide binding; Potency, µM (series often up to 58.2 µM), without a hit: top-dose activity change, negative = inhibition, actives largely listed as inhibitors; 0.2% of 360,000 active; AID 720542;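 note: 0% = vehicle wells and -100% = peptide control; nearly all actives have a fitted effect of over 45% in size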
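AMA1 (3D7) with his tag at 25 nM final met compounds first, then biotinylated RON2 peptide at 25 nM; detection used donor plus acceptor beads, 10 µg/mL apiece, read by AlphaScreen after 30 min at room temperature.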
SARS PLpro yeast: inhibitors of SARS-CoV papain-like protease in yeast | S. cerevisiae expressing SARS-CoV PLpro, growth rescue | Potency, µM (doses to about 32.9 µM), for inactives: at the top dose activity, positive = growth rescue, most hits filed as activators | 0.19% of 330,000 active | AID 485353; calls by dose curve; note: 0% is about no effect; nearly all actives have a fitted effect of over 55% in size
Pf growth 48h: inhibits P. falciparum growth in the first generation, 48 h | P. falciparum luciferase growth in erythrocytes, 48 h | AID 504832 | Potency, µM (titrated, usually from 28.7 µM), for inactives: at the top dose activity change, negative = inhibition, most hits filed as inhibitors | 5.9% of 310,000 active; note: % is set by controls: 0 for no effect and ±100 for the full control effect
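Luciferase-expressing P. falciparum in infected erythrocytes (2% hematocrit, 0.1% parasitemia final) in RPMI 1640/0.5% Albumax were exposed to compound for 48 hours at 37 C, 5% CO2; growth read as luminescence.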
Pf growth 96h: P. falciparum growth inhibition at 96 hours; 6.9% of 320,000 active; Potency, µM (titrated, usually from 28.7 µM), inactives show at the highest dose activity change, negative = inhibition, actives largely listed as inhibitors; P. falciparum luciferase reporter growth, 96 h; note: % is set by controls: 0 for no effect and ±100 for the full control effect
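Parasite growth measured via integrated firefly luciferase reporter in P. falciparum. Infected erythrocytes at 2% hematocrit, 0.05% parasitemia final were treated 96 hours at 37 C under 5% CO2, and luminescence was read.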
Active calls of the source: *; ? = inconclusive; · = no result shown; [ ] = dose if it differs, or a comment. Unless noted, calls come from the whole dose curve; as a rule, active = well fitted curve in the direction sought with a large enough effect; inconclusive = small, poorly fitted or top-dose-only effect, or another doubt; inactive = no such curve, though single readings can be large; an effect the other way counts as inactive or inconclusive. Potency is the fitted concentration of half-maximal effect.

SMILES	HCV inhibitor	NS1 function inh	AMA1-RON2 inh	SARS PLpro yeast	Pf growth 48h	Pf growth 96h
Cc1ccc(NC(=S)N2CCN(S(=O)(=O)c3ccc(F)cc3)CC2)cc1	12%	15%	-4%	6%	?	?
O=C(Nc1ccc(S(=O)(=O)N2CCCC2)cc1)c1ccc(F)cc1	-17%	·	10%	·	·	·
Cc1nc2cc(F)ccc2n1C1CCN(C(=O)c2c(F)cccc2F)CC1	?	·	10%	-1%	1.5µM*	-10%
O=C(Cc1ccc(-n2cccc2)cc1)N1CCN(c2ccccc2F)CC1	1%	-8%	?	-8%	19%	12µM*
CC(=O)c1cccc(NC(=O)C(=O)c2cn(CC(=O)N3CCCCC3)c3ccccc23)c1	1%	·	-1%	-2%	0%	17%
Oc1ccc(C23CCCC2C2(CCCC2)c2ccc(O)cc2O3)c(O)c1 (stereo unspecified)	10µM*	·	-2%	-1%	?	?
Cc1nnc2sc(SCC(=O)Nc3cccc(Cl)c3)nn2c1=O	-11%	·	85%	-2%	-23%	?
O=C(CNC(=O)c1ccccc1F)N/N=C\C=C\c1ccccc1	2%	10%	27%	?	17%	-29%
O=C(Nc1cc(S(=O)(=O)Nc2ccccc2F)ccc1Cl)c1ccc(F)cc1F	3%	·	-10%	13%	·	·
COc1ccc(CCNC(=O)CN(c2cc(OC)ccc2OC)S(=O)(=O)c2ccccc2)cc1	-1%	-40%	4%	6%	9.3µM*	9%
CCOC(=O)N1CCC(N2Cc3cccc(C(=O)NCc4ccc5c(c4)OCO5)c3C2=O)CC1	?	-13%	-3%	0%	7.4µM*	?
O=C1CCCc2nc(N3CCN(c4ccccc4)CC3)ncc21	16%	?	-5%	1%	29%	-11%
COc1ccc(N=Nc2ccc3ccccc3c2)c(O)c1	-11%	-5%	?	0%	146%	103%
COc1ccc2[nH]c(CN3CCC(CO)(CCOc4ccccc4)CC3)c(C)c2c1	10µM*	0%	-19%	0%	?	?
Cc1cc(Cl)cc(C)c1OCCNCc1ccccc1	3%	-18%	-4%	0%	3%	?
Cc1cc2nn(-c3cccc4ccccc34)nc2cc1NC(=O)c1cccs1	?	-7%	18%	-6%	·	7.4µM*
COc1cc(/C=N/NC(=O)c2nnn(-c3nonc3N)c2C(C)C)ccc1OCc1ccccc1	14µM*	-1%	0%	0%	?	9.3µM*
Cc1cc(=O)oc2cc3oc(=O)cc(C)c3cc12	9%	10%	14%	-4%	3%	4.7µM*
CCc1cc(=O)oc2c(C)c(OS(C)(=O)=O)ccc12	13%	·	17%	·	·	·
CCOC(=O)c1oc2nc(CC(C)C)c3c(c2c1N)CCCC3	2.8µM*	5%	-6%	-2%	?	?
O=C1CSC(c2cn(-c3ccccc3)nc2-c2cc3ccccc3oc2=O)N1Cc1ccccc1 (stereo unspecified)	13µM*	14%	0%	0%	·	-1%
O=C1CCN(Cc2nc(-c3ccc(Cl)cc3)no2)CCN1	?	1%	-2%	0%	20%	10µM*
NCC(=O)NC1(C(=O)O)CCCC1	·	-6%	·	·	·	·
C=CCNC1=C(Cl)C(=O)c2ccccc2C1=O	?	-21%	18µM*	-13%	2.9µM*	16%
CC(C)OCCCN1CC(=O)N2C(c3ccccc3)c3[nH]c4ccccc4c3C[C@H]2C1=O (stereo partly specified)	23%	-8%	-6%	-3%	9.3µM*	?
SMILES	HCV inhibitor	NS1 function inh	AMA1-RON2 inh	SARS PLpro yeast	Pf growth 48h	Pf growth 96h
CNc1ncnc(Sc2ccc(Cl)cc2)c1[N+](=O)[O-]	?	4%	-10%	0%	9.3µM*	-49%
CC(C)n1c(SCC(=O)NC2CC2)nnc1-c1ccco1	-5%	7%	-8%	1%	14%	-24%
CCOc1ccc(C(C)(C)C)cc1S(=O)(=O)Nc1ccncc1	12%	6%	-1%	8%	6%	59%
CCc1c(C)c(C#N)c2nc3ccccc3n2c1NCCOC	-4%	-1%	-9%	-2%	1.7µM*	?
Cc1ccc(-c2nn(-c3ccccc3)cc2/C=N/NC(=O)c2ccc(Br)o2)cc1	-11%	-9%	13%	-2%	?	?
CCC/C=N/Nc1nc2ccccc2s1	-12%	3%	15%	-2%	8%	2.6µM*
COc1cc2c(cc1OC)C(O)C(O)(CO)C(C(=O)O)C2c1cc(OC)c(OC)c(OC)c1 (stereo unspecified)	12%	·	-3%	·	·	·
COc1ccc(-c2csc(N3N=C(C)C(C)C3=O)n2)cc1 (stereo unspecified)	-14%	·	105%	-5%	99%	12µM*
Cn1nnc(NC(=S)NC(=O)Cc2ccccc2)n1	1%	1%	62%	0%	-18%	2.1µM*
Cc1cc(C)c2c(N)c(C(=O)Nc3ccc([N+](=O)[O-])cc3)sc2n1	24%	4%	0%	-3%	111%	42%
COc1ccc(N(CC(=O)NCCc2ccc(Cl)cc2)S(=O)(=O)c2c(C)[nH]c(=O)[nH]c2=O)cc1	19%	·	0%	-3%	-23%	?
O=C(NCC(c1ccco1)N1CCCCC1)c1ccc(COc2ccccc2)cc1 (stereo unspecified)	13µM*	·	0%	-4%	?	2.9µM*
COc1ccc(-n2c(SCC(=O)N(C)c3ccccc3)nc3c([nH]c4ccccc43)c2=O)cc1OC	-3%	8%	-18%	-1%	8.3µM*	4.7µM*
CCC1OC(=O)C(C)C(OC2C[C@@](C)(OC)C(O)C(C)O2)C(C)C(O[C@@H]2OC(C)CC(N(C)C)C2O)[C@](C)(O)CC(C)C(=NOCOCCOC)C(C)C(O)[C@]1(C)O (stereo partly specified)	4%	·	7%	·	?	7.4µM*
COc1ccc(C(=O)Cn2nnc(-c3ccccc3NC(=O)C3CC3)n2)cc1	-13%	-5%	-11%	2%	12µM*	?
C/C(=C\COc1cc(=O)[nH]c2ccccc12)CCC(O)C(C)(C)O (stereo unspecified)	0.32µM*	3%	9%	1%	2%	3%
COc1cc(C2C=C(c3cccs3)Nc3ncnn32)cc(OC)c1OC (stereo unspecified)	3%	·	5%	-5%	?	-14%
CCOc1ccc2nc(NC(=O)CN3CCN(CC)CC3)sc2c1	-3%	16%	-4%	0%	-2%	-24%
